Results on 44 molecules are retold here after PubChem BioAssay AID589 (National Center for Advancing Translational Sciences (NCATS), 2007).

Each structure is given as a SMILES string. Hit rate of the full screen: of about 59,000 compounds, about 6,200 (11%) were called active. Not shown: some 9% with an inconclusive outcome. This is one part of a sample in which actives are shown more often than they occur. No stated cut-off is given here; in the data, active means max dye-equivalent concentration above about 10 nM; inconclusive means mostly about 1.1 nM to 9.6 nM; inactive means weaker than that.

A short description of the assay: qHTS Assay for Spectroscopic Profiling in 4-MU Spectral Region. Conditions: compound autofluorescence, 340/450 nm, 4-MU equivalents; hits give high values. The method in brief: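 Compounds in 100 mM Tris, pH 8.0, sat 15 min at room temperature before fluorescence was read at 340 nm excitation/450 nm emission; a per-plate six-point 4-MU standard curve converted signals to dye-equivalent concentration at each compound concentration.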
With `COc1cc(-c2noc(C3CCCN(S(=O)(=O)c4cccc(Cl)c4)C3)n2)cc(OC)c1OC` (centres undefined), the max dye-equivalent concentration result was “inactive”.
Then `CCOC(=O)N1CC=C2C(C#N)=C(N)C(C#N)(C#N)[C@H](c3cccs3)[C@H]2C1`, with 27 nM (active); and `COCCNC(=O)C(c1ccc(C)o1)N(Cc1ccccc1)C(=O)Cn1nnc2ccccc21` (centres undefined), with “inactive”; and `Cc1nonc1OCCn1nnnc1N`, with “inactive”.
As for `CCNc1ncc2nc(CCc3ccccc3)c(=O)n(-c3ccc(OC)cc3)c2n1`, the max dye-equivalent concentration was 12 nM (active).
For `COc1cc(C(=O)Nc2nccs2)cc(OC)c1OC`, the max dye-equivalent concentration result is “inactive”.
Then `CCn1c(=N)c(C(=O)NCCCOC)cc2c(=O)n3cccc(C)c3nc21`, with 12000 nM (active); and `Cc1cc(=O)[nH]c(SCc2cc(Cl)ccc2OC(F)F)n1`, with “inactive”.
Regarding `COC(=O)C1=C(C)NC(=O)NC1/C=C/c1ccccc1` (centres undefined), the max dye-equivalent concentration entry was “inactive”.
Consider `CCOC(=O)N1CCN(S(=O)(=O)c2cc3c(cc2C)NC(=O)CO3)CC1`, for which the max dye-equivalent concentration result is “inactive”.
As to `O=C(Oc1ccc2c(c1)CCC2)N1CCOCC1`, the max dye-equivalent concentration entry is “inactive”.
The result for `COc1ccccc1NC(=O)C1=C(C)Nc2nnnn2C1c1cccc(Br)c1` (centres undefined) reads “inactive”; that for `CCN1C(=O)C(C(=O)NC(C)c2ccccc2)C2CC1(C)Oc1ccccc12` (centres undefined), “inactive”; that for `CN(C)c1nc2n(c(=O)n1)CCO2`, “inactive”.
On to `CCNc1ncc2ncc(=O)n(Cc3cccc(OC)c3)c2n1`, for which the max dye-equivalent concentration was 14 nM (active).
Then `C[C@@H](N)[C@@H](C)Cc1ccccc1`, with “inactive”.
Regarding `Cc1ccn2cc(-c3nonc3C)cc2c1`, the max dye-equivalent concentration result was “inactive”.
As for `O=C(CSc1nnc(-c2ccc(NS(=O)(=O)c3ccccc3)cc2)o1)NCC1CCCO1` (centres undefined), the max dye-equivalent concentration entry was “inactive”.
Take `CCn1c(NCCc2ccc(OC)c(OC)c2)nc2c1c(=O)n(C)c(=O)n2C`: the max dye-equivalent concentration result was “inactive”.
The result for `CN1CCN(c2ncc3nc(-c4ccc(Cl)cc4)c(=O)n(-c4ccccc4)c3n2)CC1` reads 52 nM (active).
Regarding `CN1CCC2(CC1)CCN(S(=O)(=O)c1ccccc1)CC2`, the max dye-equivalent concentration entry was “inactive”.
Then `O=C(c1cc(-c2cccs2)on1)N1CCCCC1`, with “inactive”; and `Cc1cnc(CNc2ncncc2-c2ccccc2Cl)cn1`, with “inactive”.
Turning to `CC(C)C(NC(=O)OCc1ccccc1)C(=O)OCC(=O)N1C(C)CCCC1C` (centres undefined), the max dye-equivalent concentration is 37 nM (active).
For `COc1ccc(CCN(Cc2cc3cccc(C)c3[nH]c2=O)C(=O)N2CCCC2)cc1OC`, the max dye-equivalent concentration result was “inactive”.
For the molecule `Cc1cc(C)c2[nH]c(=O)c(C(c3nnnn3Cc3ccc4c(c3)OCO4)N3CCCC3)cc2c1` (centres undefined), the max dye-equivalent concentration result was “inactive”.
As for `O=C(CN(Cc1ccccc1)C(=O)c1ccc2c(c1)OCCO2)NCc1ccc2c(c1)OCO2`, the max dye-equivalent concentration result was “inactive”.
As to `COc1ccc(C(=O)N/N=C2/C(=O)c3c(C)cc(C)cc3CC2(C)C)cc1`, the max dye-equivalent concentration entry was “inactive”.
Take `CCc1c(C)c2c(C)[nH]nc2oc1=O`: the max dye-equivalent concentration result was “inactive”.
In the case of `NS(=O)(=O)c1cc2c(cc1Cl)NC(C(Cl)Cl)NS2(=O)=O` (centres undefined), the max dye-equivalent concentration is 6500 nM (active).
`O=S(=O)(Nc1ccccc1N1CCOCC1)c1ccc(Cl)s1`: the max dye-equivalent concentration result is “inactive”.
Take `CC(=O)c1cc(C#N)c(SCC(=O)C(C)(C)C)nc1C`: the max dye-equivalent concentration entry was “inactive”.
As for `c1cncc(CNc2ccnc(-c3ccc4c(c3)OCO4)n2)c1`, the max dye-equivalent concentration was 14 nM (active).
Then `O=C(O)C1CCCN1S(=O)(=O)c1ccc2c(c1)CCC2` (centres undefined), with “inactive”; and `CCc1c(C)nc2ncnn2c1N1CCC(C(=O)NCc2ccc3c(c2)OCO3)CC1`, with “inactive”; and `O=C1c2ccccc2C(=O)N1c1ccccc1S(=O)C(F)(F)F` (centres undefined), with “inactive”.
Consider `O=C(CSc1nnc(-c2cccnc2)n1Cc1ccco1)c1ccc(Cl)cc1`, for which the max dye-equivalent concentration entry was “inactive”.
In the case of `CC(C)(C)n1nnnc1C(c1ccc2ncccc2c1)N1CCSCC1` (centres undefined), the max dye-equivalent concentration result is “inactive”.
The result for `CCCn1c(SCC(=O)N2CCc3ccccc32)nnc1-c1ccncc1` reads “inactive”.
On to `CCOC(=O)CN(C)Cc1c[nH]c2ccccc12`, for which the max dye-equivalent concentration entry was “inactive”.
In the case of `Cc1ccc(C(=O)N2CCCCCC2)cc1Br`, the max dye-equivalent concentration result was “inactive”.
With `Cn1c(=O)c2c(nc(N3CCCCCC3)n2CC(=O)c2ccc(Br)cc2)n(C)c1=O`, the max dye-equivalent concentration result is “inactive”.
Turning to `COc1cccc(N(CC(=O)NC2CCCC2)C(=O)Cn2nnc(-c3ccc(C)cc3)n2)c1`, the max dye-equivalent concentration entry is “inactive”.
For `CCn1c(SCC(=O)NCc2ccco2)nnc1-c1ccc(N)cc1`, the max dye-equivalent concentration result is “inactive”.
